Only some compounds are listed: those with a hit (about 1.1% of all), similar ones and a draw of the others.
SRC2 inh – inhibits human steroid receptor coactivator 2; AID 651957; HEK293 GAL4-SRC2 luciferase reporter, luminescence; hit rate 0.17% among 370,000; inhibition, % at 9 µM; Q15596;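 active means inhibition above the mean inhibition of all tested compounds plus 3 SD, set per campaign, cut at about 52% in these data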;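 further: 0% = DMSO treated cells and 100% = cells given Gossypol at 36 µM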
SRC1 inh – inhibits human SRC1 coactivator; HEK293 GAL4-SRC1 luciferase reporter, luminescence; AID 588354; hit rate 0.12% among 360,000; inhibition, % at 3.6 µM; Q15788;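 active means inhibition above the campaign mean plus 3 SD, with each screening campaign given its own cutoff, cut at about 60% in these data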;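 further: 0% = DMSO treated cells and 100% = gossypol at 36 µM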
LRH-1 inv ag – inverse agonists of human LRH-1 (NR5A2) | HEK293T StAR-luciferase reporter, LRH-1 transfected, 24 h | O00482 | inhibition, % at 3.6 µM | hit rate 0.13% among 360,000;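 active means inhibition above the mean inhibition of all tested compounds plus 3 SD, cut at about 73% in these data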;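 further: 0% = DMSO wells and 100% = reporter-only cells lacking LRH-1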
NCOA3 inh – inhibits human SRC3 coactivator; inhibition, % at 3.6 µM; hit rate 0.17% among 360,000; Q9Y6Q9; HEK293 GAL4-SRC3 luciferase reporter, luminescence;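 active means inhibition above a per-campaign cutoff, the mean of all compounds plus 3 SD, cut at about 60% in these data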;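 further: 0% = DMSO-treated cells and 100% = gossypol-treated cells at 36 µM; higher means less SRC3-driven luciferase light from the GAL4 reporter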
Target sequence (Q9Y6Q9 whole entry, looked up, the tested form may be a part): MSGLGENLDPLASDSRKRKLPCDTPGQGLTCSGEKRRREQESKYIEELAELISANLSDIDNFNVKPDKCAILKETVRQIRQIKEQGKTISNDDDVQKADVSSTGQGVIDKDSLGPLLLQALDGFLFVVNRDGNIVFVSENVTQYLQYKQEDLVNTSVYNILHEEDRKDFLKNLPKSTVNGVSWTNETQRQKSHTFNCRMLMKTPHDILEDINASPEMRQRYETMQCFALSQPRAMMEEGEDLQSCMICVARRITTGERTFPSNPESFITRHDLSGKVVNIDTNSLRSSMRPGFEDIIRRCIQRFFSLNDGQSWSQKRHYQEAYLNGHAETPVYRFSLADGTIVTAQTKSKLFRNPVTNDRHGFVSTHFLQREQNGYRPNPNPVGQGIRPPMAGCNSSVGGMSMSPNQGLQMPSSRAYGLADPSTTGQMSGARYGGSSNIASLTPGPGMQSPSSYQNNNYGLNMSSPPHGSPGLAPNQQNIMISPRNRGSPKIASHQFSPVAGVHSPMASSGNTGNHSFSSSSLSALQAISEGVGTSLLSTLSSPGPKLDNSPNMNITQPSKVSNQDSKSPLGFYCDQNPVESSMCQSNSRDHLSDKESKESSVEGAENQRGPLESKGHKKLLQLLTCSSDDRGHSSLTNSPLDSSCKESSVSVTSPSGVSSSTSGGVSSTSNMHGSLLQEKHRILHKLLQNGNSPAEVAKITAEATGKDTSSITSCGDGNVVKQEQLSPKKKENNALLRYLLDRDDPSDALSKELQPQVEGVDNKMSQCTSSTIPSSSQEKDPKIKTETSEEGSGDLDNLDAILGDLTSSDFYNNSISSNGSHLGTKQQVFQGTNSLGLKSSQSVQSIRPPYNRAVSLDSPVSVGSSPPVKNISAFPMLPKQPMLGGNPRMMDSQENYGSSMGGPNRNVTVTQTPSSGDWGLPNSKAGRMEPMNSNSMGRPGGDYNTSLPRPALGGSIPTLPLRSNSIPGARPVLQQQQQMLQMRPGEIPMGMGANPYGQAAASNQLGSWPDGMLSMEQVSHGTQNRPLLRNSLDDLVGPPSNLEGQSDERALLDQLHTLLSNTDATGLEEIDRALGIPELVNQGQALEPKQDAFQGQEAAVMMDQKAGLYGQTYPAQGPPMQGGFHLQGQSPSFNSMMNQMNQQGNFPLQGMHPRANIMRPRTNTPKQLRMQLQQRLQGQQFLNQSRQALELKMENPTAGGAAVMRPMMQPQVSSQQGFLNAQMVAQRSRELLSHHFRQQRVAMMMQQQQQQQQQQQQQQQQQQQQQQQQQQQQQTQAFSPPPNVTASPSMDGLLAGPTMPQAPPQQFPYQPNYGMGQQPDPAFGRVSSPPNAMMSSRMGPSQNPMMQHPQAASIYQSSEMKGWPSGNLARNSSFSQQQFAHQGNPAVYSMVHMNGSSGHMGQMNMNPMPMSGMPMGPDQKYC
GalR3 antagonist – human GalR3 antagonism; inhibition, % at 3 µM; HEK293 GalR3-CNG cAMP membrane potential fluorescence; galR3 body fused to GalR1 C-terminus; AID 651719; hit rate 0.44% among 360,000; O60755;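 active means inhibition above the screen-wide average plus 3 SD, cut at about 13% in these data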;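 further: forskolin and galanin both at EC90 stimulate the cells; cAMP rise reported by CNG channel membrane potential dye signal; 0% = forskolin plus galanin with DMSO and 100% = forskolin alone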
NR2F2 inh – inhibitors of human COUP-TFII (NR2F2); hit rate 0.7% among 370,000; inhibition, % at 8.6 µM; HEK293T NGFI-A luciferase reporter, luminescence;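 active means inhibition above a per-plate cutoff, mean inhibition of test wells between control levels plus 3 SD, cut at about 38% in these data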;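 further: cells cotransfected with COUP-TFII expression vector driving the NGFI-A reporter; 0% = median of COUP-TF2 test wells and 100% = reporter-only cells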
VP16 Luc counter – inhibits VP16 reporter, flagging COUP-TFII antagonist hits; shares compounds with NR2F2 inh; HEK293 Gal4-VP16 luciferase reporter, luminescence; inhibition, % at 8.5 µM; hit rate 25% among 2,500; AID 687007; in the data active means inhibition above about 13%
COUP-TFII conf – confirmation of human COUP-TFII (NR2F2) inhibitors. shares compounds with NR2F2 inh. HEK293 NGFI-A luciferase reporter, luminescence. inhibition, % at 8.5 µM. hit rate 45% among 2,500;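 active means mean inhibition over three repeats above a set limit taken from the earlier primary screen, cut at about 38% in these data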;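 further: 100% = cells given the luciferase reporter alone without the COUP-TF2 vector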
* = called active by the depositor.

Screening COc1ccc(NC(=O)c2ccc(CN3CCN(c4ccccc4)CC3)cc2)cc1 returned SRC2 inh -10, SRC1 inh -10, LRH-1 inv ag -1, NCOA3 inh -26, GalR3 antagonist 6, NR2F2 inh 48*, VP16 Luc counter 0 and COUP-TFII conf 13.
COc1ccc(N2CCN(c3ncnc4c3[nH]c3ccccc34)CC2)cc1 was read as SRC2 inh 21, SRC1 inh 30, LRH-1 inv ag 38, NCOA3 inh 32, GalR3 antagonist -5, NR2F2 inh 52*, VP16 Luc counter 6 and COUP-TFII conf 61*.
Nc1nnc(SCc2nc3scc(-c4ccccc4)c3c(=O)[nH]2)s1 was read as SRC2 inh -9, SRC1 inh 7, LRH-1 inv ag -1, NCOA3 inh 9, GalR3 antagonist 1 and NR2F2 inh 10.
For COc1ccc(-n2c(SCC(=O)Nc3cc(C)c(NC(=O)c4ccccc4)cc3OC)nnc2-c2ccco2)cc1 the results were SRC2 inh 9 and NR2F2 inh -2.
Screening Cc1cc(C)cc(Oc2ccc(N)cc2)c1 returned SRC2 inh 24, SRC1 inh -17, LRH-1 inv ag 32, NCOA3 inh 5, GalR3 antagonist -4, NR2F2 inh 51*, VP16 Luc counter 20* and COUP-TFII conf 24.
CCNC(=O)C1(C)CCCN(C(=O)c2ccc3c(c2)C(C)(C)CCC3(C)C)C1 (stereo unspecified) was read as SRC2 inh 11, SRC1 inh 24, LRH-1 inv ag 16, NCOA3 inh 14, GalR3 antagonist -6, NR2F2 inh 39*, VP16 Luc counter -6 and COUP-TFII conf 31.
Screening O=c1cc(CN2CCCC2)c2ccccc2o1 returned SRC2 inh 8, GalR3 antagonist -6 and NR2F2 inh 12.
For CN(C)S(=O)(=O)N1CCc2ccc(NC(=O)c3ccc(C(F)(F)F)cc3)cc2C1 the results were SRC2 inh -25, SRC1 inh 7, LRH-1 inv ag 14, NCOA3 inh -17, GalR3 antagonist 11, NR2F2 inh 56*, VP16 Luc counter -47 and COUP-TFII conf 29.
`CCC(C)(C)c1ccc(Oc2ccc(N)cc2)cc1` gave SRC2 inh 91*, SRC1 inh 68*, LRH-1 inv ag 69, NCOA3 inh 77*, GalR3 antagonist 3, NR2F2 inh 95*, VP16 Luc counter 91* and COUP-TFII conf 98*.
Screening Cc1cc(C(=O)NCC2COc3ccccc3O2)c2ccccc2n1 (stereo unspecified) returned SRC2 inh -19, SRC1 inh 10, LRH-1 inv ag -4, NCOA3 inh 19, GalR3 antagonist -6, NR2F2 inh 38*, VP16 Luc counter 4 and COUP-TFII conf 5.
Cc1ccc(OCC(=O)NC(=S)Nc2ccccn2)c(Br)c1 was read as SRC2 inh 35, SRC1 inh 30, LRH-1 inv ag 8, NCOA3 inh 27, GalR3 antagonist -3, NR2F2 inh 50*, VP16 Luc counter -54 and COUP-TFII conf 12.
`O=C(Nc1ccc(N2CCN(c3ncccc3C(F)(F)F)CC2)nc1)c1cccs1` gave SRC2 inh 4, SRC1 inh 24, LRH-1 inv ag 17, NCOA3 inh 35, GalR3 antagonist -6, NR2F2 inh 52*, VP16 Luc counter 5 and COUP-TFII conf 40*.
Cc1ccc(CN[C@@H]2CC[C@@]34CCCN3C(=O)CCC[C@H]4C2)o1 was read as NR2F2 inh -24.
Screening c1ccc2nc(-c3ccc(N4CCOCC4)cc3)ccc2c1 returned SRC2 inh -52, SRC1 inh -41, LRH-1 inv ag -99, NCOA3 inh -19, GalR3 antagonist -5 and NR2F2 inh -33.
For O=C(NC(Nc1nc2ccc([N+](=O)[O-])cc2s1)(C(F)(F)F)C(F)(F)F)c1ccccc1Cl the results were SRC2 inh -7, SRC1 inh 73*, LRH-1 inv ag 98*, NCOA3 inh 74*, GalR3 antagonist 7, NR2F2 inh 75*, VP16 Luc counter 18* and COUP-TFII conf 74*.
`CCCCNC(=O)C1(C(=O)c2ccc(OC)cc2)CC(c2ccccc2C(F)(F)F)=NO1` (stereo unspecified) gave SRC2 inh 3 and NR2F2 inh 2.
Screening Cc1ccc(/C(N)=N/OC(=O)CCC2CCCCC2)cc1 returned SRC2 inh -6, SRC1 inh -11, LRH-1 inv ag -7, NCOA3 inh 12, GalR3 antagonist -3 and NR2F2 inh -9.
CC(=O)N(C)C[C@H]1Oc2ncc(Br)cc2C(=O)N([C@H](C)CO)C[C@@H]1C was read as SRC2 inh -5, SRC1 inh -15, LRH-1 inv ag -7, NCOA3 inh 5, GalR3 antagonist -4 and NR2F2 inh 5.
COC(=O)[C@]12C[C@H](CC(=O)NCc3ccc(C)o3)C(=O)N(CCC3=CCCCC3)C1=C[C@H](C(C)C)O[C@@H]2C1CC1 was read as SRC2 inh 31 and NR2F2 inh 10.
`Cc1nc2ccc(NC(=O)c3cc(Cl)ccc3F)cc2c(=O)[nH]1` gave SRC2 inh -43 and NR2F2 inh -13.
Cc1nc2c(-c3ccc(F)cc3)cnn2c(N)c1-c1ccccc1 was read as SRC2 inh 70*, SRC1 inh 70*, LRH-1 inv ag 63, NCOA3 inh 71*, GalR3 antagonist -10, NR2F2 inh 82*, VP16 Luc counter 32* and COUP-TFII conf 82*.
`CCN(CCC#N)c1ccc(N2C(=O)CCCC2=O)cc1[N+](=O)[O-]` gave SRC2 inh -13, SRC1 inh -5, LRH-1 inv ag 8, NCOA3 inh 1, GalR3 antagonist -10 and NR2F2 inh -5.
Screening CCC(=NC(C)c1ccccc1)c1c(O)n(C)c(=O)n(C)c1=O (stereo unspecified) returned SRC2 inh 22, SRC1 inh 13, LRH-1 inv ag 19, NCOA3 inh 27, GalR3 antagonist -4, NR2F2 inh 56*, VP16 Luc counter -1 and COUP-TFII conf 29.
`COCCN1Cc2cc(C(=O)OC)c3c(c2C1=O)c1cc(F)ccc1n3S(=O)(=O)c1ccc(C)cc1` gave SRC2 inh 4, GalR3 antagonist -7 and NR2F2 inh 0.
